High-throughput results: PubChem, National Center for Advancing Translational Sciences (NCATS)
LmPK inh: inhibitors of Leishmania mexicana pyruvate kinase; Q27686; purified LmPK, Kinase-Glo ATP luminescence, 1 h; Potency, µM (titrated, usually from 57.5 µM), for the others: at the top dose activity change, negative = inhibition, hits mostly inhibitors; hit rate 0.37% among 290,000
Target sequence (Q27686 whole entry, looked up): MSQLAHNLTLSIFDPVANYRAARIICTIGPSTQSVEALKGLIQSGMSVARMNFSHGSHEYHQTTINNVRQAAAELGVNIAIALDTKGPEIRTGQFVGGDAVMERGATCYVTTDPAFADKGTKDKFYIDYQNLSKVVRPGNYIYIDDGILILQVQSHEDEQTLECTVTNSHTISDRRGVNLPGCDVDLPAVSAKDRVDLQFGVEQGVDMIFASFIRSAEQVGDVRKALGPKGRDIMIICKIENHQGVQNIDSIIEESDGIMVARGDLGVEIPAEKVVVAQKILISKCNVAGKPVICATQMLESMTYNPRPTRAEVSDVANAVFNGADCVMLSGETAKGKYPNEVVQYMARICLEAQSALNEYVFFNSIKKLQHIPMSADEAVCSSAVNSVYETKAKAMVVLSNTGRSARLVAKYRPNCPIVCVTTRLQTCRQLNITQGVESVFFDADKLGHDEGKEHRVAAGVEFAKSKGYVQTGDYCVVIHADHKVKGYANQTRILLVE
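ATP generated from ADP (0.1 mM) and PEP (0.5 mM) by 0.1 nM LmPK over 1 h at room temperature (pH 7.2 imidazole buffer) was detected by coupled luciferase luminescence. Values were normalized to uninhibited and no-enzyme wells.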
TbPYK inhibitor: inhibitors of Trypanosoma brucei pyruvate kinase. Q57TT1. TbPYK enzyme, Kinase-Glo Plus ATP luminescence, 45 min. hit rate 0.12% among 410,000. Potency, µM (top dose mostly 76.8 µM), inactives show at the top dose activity, negative = inhibition, usual class: inhibitors; further: nearly all actives have a fitted effect of over 50% in size
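Enzyme and substrate buffer are dispensed first and compound is pin-transferred. ADP at 130 uM final then starts the reaction, which runs 45 min at room temperature. Detection reagent is added for 10 min before luminescence is imaged.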
RE007 growth inh: less growth of the S. pombe RE007 Vpr strain; S. pombe RE007 Vpr strain, BacTiter-Glo ATP luminescence, 24 h; Potency, µM (top dose mostly 92.2 µM), without a hit: at the highest dose activity change, negative = less growth, actives largely listed as inhibitors; hit rate 0.21% among 360,000; AID 651644; active means well fitted falling curve with a large enough effect; inconclusive means small, poorly fitted or top-dose-only effect; inactive means no such curve, though single readings can be large or run the other way; further: nearly all actives have a fitted effect of over 50% in size
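Fission yeast RE007 carrying one integrated HIV-1 vpr copy, seeded at OD 0.01 in PMG+AL medium with 23 nL pinned compound. Grown 24 h at 30 degrees; viability read by BacTiter-Glo luminescence after 5 min.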
AMA1 RON2 block: disrupts binding of P. falciparum AMA1 to RON2. AlphaScreen AMA1-biotinylated RON2 peptide binding. Potency, µM (series often up to 58.2 µM), without a hit: at the highest dose activity change, negative = inhibition, hits mostly inhibitors. hit rate 0.2% among 360,000;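 further: 0% = vehicle wells and -100% = peptide control; nearly all actives have a fitted effect of over 45% in size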
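AMA1 (3D7) with his tag at 25 nM final met compounds first, then biotinylated RON2 peptide at 25 nM; detection used donor plus acceptor beads, 10 µg/mL apiece, read by AlphaScreen after 30 min at room temperature.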
Sm TGR block: S. mansoni TGR enzyme inhibition | Q962Y6 | hit rate 3% among 360,000 | purified TGR, DTNB reduction, TNB absorbance 405 nm | Potency, µM (top dose mostly 114 µM), inactives show at the top dose activity change, negative = inhibition, hits mostly inhibitors; further: nearly all actives have a fitted effect of over 60% in size
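TGR 20 nM + NADPH 100 uM (dispensed conc.), cpd preinc 15 min RT; start with NADPH (500 uM addition) then DTNB (15 mM addition). Kinetic TNB absorbance, 405 nm filter. Four-parameter Hill fit across titration.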
Starred values were filed as active, the others as inactive; ! = not confirmed by another sample; [ ] = remark or other dose. Most compounds without a hit are left out; they make up all but 3.2% or so of the library. Unless noted, the call rests on the fitted dose curve; in most records, active means well fitted curve in the direction sought with a large enough effect; inconclusive means small, poorly fitted or top-dose-only effect, or another doubt; inactive means no such curve, though single readings can be large; an effect the other way counts as inactive or inconclusive. Unless noted, on the % scale 0 is the no-effect control and ±100 the full control effect; potency means the concentration at half of the fitted maximal effect.

`O=C(Nc1ccc(Cl)cc1)[C@@H]1[C@@H]2C(=O)N(c3cccc(F)c3)C(=O)[C@@H]2[C@H]2C=CC=NN21` gave LmPK inh 2.1%, TbPYK inhibitor -12.2%, RE007 growth inh -5.7%, AMA1 RON2 block 11.1% and Sm TGR block 22.4µM*.
`O=C(c1ccc(F)cc1)[C@@H]1[C@@H](C(=O)c2ccccc2)[C@@]2(C(=O)Nc3ccccc32)[C@H]2c3ccccc3C=CN12` gave LmPK inh 6.6% and Sm TGR block 44.7µM*.
O=c1c2[nH]c3ccccc3c2nc(SCc2cccc(F)c2)n1-c1ccccc1 was read as TbPYK inhibitor 0.0% and Sm TGR block 11.8%.
For C#CCN1C(=O)C(O)(c2c(C)[nH]c3ccccc23)c2ccccc21 (stereo not drawn) the results were LmPK inh 9.1%, TbPYK inhibitor -8.5%, RE007 growth inh -7.9%, AMA1 RON2 block 5.0% and Sm TGR block 6.5%.
Screening COc1ccccc1S(=O)(=O)Cc1ccc(C(=O)NC2CCCCC2)o1 returned LmPK inh -2.4%, TbPYK inhibitor -1.5%, RE007 growth inh -20.4%, AMA1 RON2 block 30.9% and Sm TGR block 39.8µM*.
For COc1ccccc1CNC(=O)c1ccc2c(c1)sc1nc(-c3ccc(F)cc3)cn12 the results were TbPYK inhibitor 2.6% and Sm TGR block 28.6%.
Screening CSc1nc(-c2ccco2)nn1C(=O)c1ccc(C)cc1 returned LmPK inh -1.5%, TbPYK inhibitor 1.8%, RE007 growth inh -7.2%, AMA1 RON2 block -11.8% and Sm TGR block inconclusive.
`COCCNc1oc(/C=C/c2ccccc2OC)nc1S(=O)(=O)c1ccccc1` gave LmPK inh -1.0%, TbPYK inhibitor 3.1%, RE007 growth inh 7.0%, AMA1 RON2 block 31.9% and Sm TGR block 12.6µM*.
Screening Cc1cc(=O)oc2ccc(OCC(=O)N3CCC(C)CC3)cc12 returned LmPK inh 6.6%, TbPYK inhibitor 7.1%, RE007 growth inh 1.6%, AMA1 RON2 block -3.5% and Sm TGR block 17.8µM*.
For CCn1nnc(NC(=O)c2ccc(-c3ccc(Cl)cc3)o2)n1 the results were LmPK inh 2.9%, TbPYK inhibitor 1.0%, RE007 growth inh 0.5%, AMA1 RON2 block 7.4% and Sm TGR block 22.4µM*.
Screening CC#CCN1c2ccccc2[C@]23C[C@@H](C(=O)OC)N(S(=O)(=O)c4ccc(C(F)(F)F)cc4)C2=NC(C(=O)OC)=C(C(=O)OC)[C@H]13 returned LmPK inh 4.1%[11.5 µM].
COc1ccccc1S(=O)(=O)Cc1ccc(C(=O)NC2CC2)o1 was read as LmPK inh -0.2%, TbPYK inhibitor 0.0%, RE007 growth inh 17.8%, AMA1 RON2 block 0.0% and Sm TGR block inconclusive.
For COc1ccc(/C(O)=C/C(=O)C(=O)NNC(=O)c2ccccc2)cc1 the results were LmPK inh 0.8%, TbPYK inhibitor -5.9%, RE007 growth inh 1.6%, AMA1 RON2 block 45.4% and Sm TGR block 14.1µM*.
`CCOC(=O)C1CCCN(CC(=O)Nc2c(F)c(F)c(F)c(F)c2F)C1` (stereo not drawn) gave LmPK inh 5.1%, TbPYK inhibitor 1.1%, RE007 growth inh -15.9%, AMA1 RON2 block 20.7% and Sm TGR block 0.0%.
Screening CCOC(=O)c1c(C)oc2c1c(C(c1ccncc1)N1CCOCC1)c(O)c1ccccc12 (stereo not drawn) returned LmPK inh -2.1%, TbPYK inhibitor -11.9%, RE007 growth inh 39.8µM*, AMA1 RON2 block inconclusive and Sm TGR block 1.26µM*.
For O=C(CCn1nnnc1CN1CCOCC1)N1CCC(c2ccccc2F)C1 (stereo not drawn) the results were LmPK inh -1.3%, TbPYK inhibitor 0.3%, RE007 growth inh -12.4%, AMA1 RON2 block 9.8% and Sm TGR block 25.1µM*.
For Cc1ccc(NC(=O)C(=O)NCC(c2ccc3c(c2)OCO3)N2CCN(C)CC2)c(C)c1 (stereo not drawn) the results were TbPYK inhibitor 2.1% and Sm TGR block 0.0%.
For Cc1ccccc1NC(=O)Nc1nnc(N2CCCCCC2)s1 the results were TbPYK inhibitor 0.2% and Sm TGR block 3.3%.
Screening O=C(NCc1ccccc1)C(=O)NCC(c1cccs1)S(=O)(=O)c1cccs1 (stereo not drawn) returned TbPYK inhibitor 1.1% and Sm TGR block inconclusive.
Screening CC(=O)n1cc(N(C(=O)CCl)c2ccc(Cl)cc2)c2ccccc21 returned LmPK inh -1.9%, TbPYK inhibitor -0.7%, RE007 growth inh inconclusive, AMA1 RON2 block -1.5% and Sm TGR block 0.316µM*.
O=C(CCl)Nc1cccc(Oc2cnccn2)c1 was read as LmPK inh 0.2%, TbPYK inhibitor 5.0%, RE007 growth inh 27.9%, AMA1 RON2 block 3.8% and Sm TGR block 11.2µM*.
For Cc1ccccc1N(C)S(=O)(=O)c1nnc(NC(=O)c2ccco2)s1 the results were LmPK inh -7.5%, TbPYK inhibitor -15.8%, RE007 growth inh 0.1%, AMA1 RON2 block -9.8% and Sm TGR block 25.1µM*!.
Screening CC1(C)Oc2cc(N)c([N+](=O)[O-])cc2O1 returned LmPK inh 3.2%, TbPYK inhibitor -12.3%, RE007 growth inh -1.9%, AMA1 RON2 block -12.9% and Sm TGR block 7.4%.
For CN1/C(=C\C(=O)c2cccs2)Sc2ccccc21 the results were LmPK inh 11.2µM*, TbPYK inhibitor -17.4%, RE007 growth inh -19.0%, AMA1 RON2 block 37.3% and Sm TGR block -30.4%.
`CC(=O)c1cc(-c2ccc(F)cc2)n(CC(=O)NC2CCCCCC2)c1C` gave TbPYK inhibitor -0.8%[15.4 µM] and Sm TGR block 10.2%.
CC1=C/C(=C/N(C)C)C(=O)O1 was read as LmPK inh -6.6%, TbPYK inhibitor -7.4%, RE007 growth inh -8.3%, AMA1 RON2 block 6.1% and Sm TGR block 20µM*.
Screening Cc1ccc(N(C)S(=O)(=O)c2nnc(NC(=O)c3ccco3)s2)cc1 returned LmPK inh -11.1%, TbPYK inhibitor -2.5%, RE007 growth inh -11.7%, AMA1 RON2 block 12.7% and Sm TGR block inconclusive.
For Cc1cccc(C(=O)Nc2ccc(N3CCC(N4CCCCC4)CC3)c(C(=O)O)c2)c1 the results were TbPYK inhibitor -2.4% and Sm TGR block 0.4%.
COc1ccc(-c2cc(C(F)(F)F)c(C#N)c(SCC(=O)Nc3ccc(F)cc3)n2)cc1 was read as TbPYK inhibitor -3.0% and Sm TGR block -2.4%.
Screening CC(C)CN1CCC(=O)N([C@H](CSc2ccc(Br)cc2)c2ccccc2)CC1 returned LmPK inh 6.3%, TbPYK inhibitor -4.3%, RE007 growth inh 9.3%, AMA1 RON2 block 8.7% and Sm TGR block 2.82µM*.
Screening Cc1ccc(S(=O)(=O)Cc2nc(-c3ccc(C(=O)NCc4ccccc4C)cc3)oc2C)cc1 returned TbPYK inhibitor -5.2% and Sm TGR block inconclusive.
`COc1cc(-c2n[nH]c(=S)n2C(C)c2ccccc2)cc(OC)c1OC` (stereo not drawn) gave LmPK inh inconclusive, TbPYK inhibitor inconclusive, RE007 growth inh 8.7%, AMA1 RON2 block 88.9% and Sm TGR block 3.0%.
`CC(C)(C)NC(=O)C(c1ccncc1)N(Cc1ccc(F)cc1)C(=O)c1ccc(-c2ccccc2)[nH]1` (stereo not drawn) gave LmPK inh 0.9%, TbPYK inhibitor -6.0%, RE007 growth inh 1.5%, AMA1 RON2 block -7.6% and Sm TGR block 31.6µM*.
For CCOC(=O)C(=O)Nc1nnc2n1CCS2 the results were TbPYK inhibitor 1.6% and Sm TGR block -3.9%.
